Experiment in all cases: NCI-60 one-dose screen, 48 h (100 = growth as untreated, 0 = no growth, -100 = all killed)
Details in all cases: 10 µM unless noted

Assay [1] relates to RPMI-8226 leukemia.
Assay [2] relates to OVCAR-8 ovarian.
Assay [3] concerns OVCAR-4 ovarian.
The subject of assay [4] is SK-OV-3 ovarian.
The subject of assay [5] is IGROV1 ovarian.
Assay [6] has as its system OVCAR-3 ovarian.
Assay [7] deals with HS 578T breast.
Assay [8] has as its system NCI/ADR-RES ovarian.
Assay [9] relates to OVCAR-5 ovarian.

Compounds without any hit were thinned out: in the full panel of roughly 83,000, 20% have a hit.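 Method: cells in 96-well plates; compound added at one concentration; 48 h incubation; percent growth measured; values under 10 scored active.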 Values without a mark were called inactive. The source made the active and inactive calls. Where a SMILES comes first, the peptide text is derived from it. [ ]: non-standard residue; d: D form. ξ: configuration not given here. ξD = NC(CC(=O)O)C(=O)O

For the compound `Cc1ccc2c(c1)sc(-c1ccc(N(C)C)cc1)[n+]2C`, the growth is -56.7% (active) in [1]; 16.3% in [2]; 20.3% in assay [3]; -14.2% (active) in [4]; 8.14% (active) in [5]; -14.8% (active) in assay [6]. The figures for the growth in assay [7] and in assay [8] were 20.3% and 81.3%, respectively.

In the case of `Nc1cccc2cccc([N+](=O)[O-])c12`, the growth in [1] is 98.5%; in assay [2] it was 108%; in assay [9], 113%; in assay [3], 94.8%; in [5], 118%; in [6], 124%. Besides, the growth in assay [7] and in assay [8] was 103% in each case.

For `CCC1CCCCN1C(=S)N/N=C(\C)c1ccccn1` (configuration not stated), the growth was 9.93% (active) in assay [2]; 30.1% in assay [9]; -50.2% (active) in assay [3]; 8.27% (active) in [4]; 2.61% (active) in [5]; -18.9% (active) in assay [6]. For the same compound, the results for the growth in [7] and in assay [8] were -3.92% (active) and 5.77% (active), respectively.

In the case of `CCOc1cc(F)c([N+](=O)[O-])cc1[N+](=O)[O-]`, the growth was 24.2% in assay [1]; 19.6% in assay [2]; 77.9% in assay [9]; 46.9% in [3]; 91.9% in [5]; 46.7% in assay [6]. Also, the growth in assay [7] is 90.6%; in assay [8], 11.8%.

Turning to `O/N=C1\c2ccccc2-c2ccc(F)cc21`, the growth in assay [1] is 85.8%; in [2] it was 102%; in assay [9], 93.8%; in assay [3] it was 85.8%; in assay [5], 85.4%; in assay [7], 120%. Moreover, the growth in assay [8] was 107%.

With `O=C(c1ccccc1)c1ccc(O)c2ncccc12`, the growth was 8.06% (active) in assay [2]; 68% in assay [9]; 15.4% in [3]; 17% in [5]; -36.7% (active) in assay [6]; 52.7% in [7]. In assay [8], the growth is 2.55% (active).

Regarding `NCC(=O)NC(CC(=O)O)C(=O)O` (configuration not stated) (H-Gly-[ξD]-OH), the growth in assay [1] is 111%; in assay [2], 107%; in assay [3] it was 104%; in assay [4] it was 108%; in [5], 107%; in assay [6] it was 125%. Also, the growth in assay [7] is 99%; in assay [8], 104%.

As to `O=C(/C=C/C(Cl)(Cl)Cl)Nc1ccc(Cl)cc1`, the growth in assay [1] is 75.3%; in [9], 93.7%; in assay [3], 115%; in assay [4] it was 110%; in assay [5] it was -76.5% (active); in assay [6], 119%. Moreover, the growth in [7] was 105%; in assay [8], 95.5%.

As to `COc1ccc2nc3cc([N+](=O)[O-])ccc3c(NNc3ccccc3)c2c1`, the growth in assay [1] was 62.1%; in assay [2], 81.7%; in assay [3], 72.8%; in assay [4] it was 71.9%; in [5], 88.2%; in assay [6] it was 72.6%. For the same compound, in [8], the growth was 84.6%.

Regarding `S=c1[nH]c2cc(Cl)ccc2s1`, the growth in assay [2] was 103%; in assay [9], 98.6%; in [3], 106%; in assay [4], 102%; in assay [5] it was 105%; in assay [6] it was 102%. The growth in assay [8] was 105%.

Consider `N#CC(I)CS(=O)(=O)c1ccccc1` (configuration not stated), for which the growth in assay [1] is 101%; in assay [2] it was 91.5%; in [3], 95.4%; in assay [4], 102%; in assay [5] it was 69.3%; in assay [6] it was 76.4%. In addition, the results for the growth in [7] and in assay [8] were 114% and 97.4%, respectively.

`Cc1cc(I)nc2ccccc12`: the growth in assay [2] is 107%; in assay [9] it was 100%; in assay [3], 112%; in assay [4], 109%; in [5], 104%; in assay [6] it was 130%. Further, the growth in assay [8] is 109%.

As to `CC1(C)N=c2cc3c(cc2N1c1ccc(Cl)cc1)=Nc1ccccc1N3c1ccc(Cl)cc1`, the growth was -27.5% (active) in assay [1]; 21% in assay [2]; 25.5% in [9]; 39.1% in [3]; 59.4% in assay [4]; 35.9% in assay [6]. In addition, the growth in [8] was 20.4%.

Take `CCCCCCCCCCCCCCCc1ccc(C(=O)C[n+]2ccccc2)cc1`: the growth is -62.2% (active) in [1]; -46.7% (active) in [2]; 34.9% in [3]; -50.7% (active) in assay [4]; -93.1% (active) in [6]; -37.3% (active) in [7]. The growth in assay [8] was -21.5% (active).

`Cc1nn(CCO)c(C)c1N=[N+]([O-])c1c(C)nn(CCO)c1C`: the growth in assay [1] was -35% (active); in [2], 79%; in assay [3], 13.7%; in assay [4], 115%; in assay [6], -88.1% (active); in assay [7], 103%. In addition, the growth in assay [8] was 96.1%.

Source of the values: PubChem BioAssay (NCI).
